Compound activity (PubChem)
TEAD-YAP inh = TEAD-YAP interaction inhibition | 640,000 tested, 1.4% active | AID 1259422 | inhibition, % at 9.12 µM | HEK-TIYL cells, TEAD-Gal4/YAP UAS-luciferase luminescence; in the data active means inhibition above about 32%;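 further: 0% = median of test compound wells and 100% = reference inhibitor wells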
FBW7 act = activators of human E3 ligase FBW7. AID 1259310. AlphaScreen FBW7–phospho-cyclin E peptide binding, activator screen. 650,000 tested, 0.13% active. Q969H0. normalized activity (activation), % at 26.1 µM; in the data active means normalized activity above about 1.9%;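 further: purified mutant Fbw7 with reduced substrate affinity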
Target sequence (Q969H0 whole entry, looked up): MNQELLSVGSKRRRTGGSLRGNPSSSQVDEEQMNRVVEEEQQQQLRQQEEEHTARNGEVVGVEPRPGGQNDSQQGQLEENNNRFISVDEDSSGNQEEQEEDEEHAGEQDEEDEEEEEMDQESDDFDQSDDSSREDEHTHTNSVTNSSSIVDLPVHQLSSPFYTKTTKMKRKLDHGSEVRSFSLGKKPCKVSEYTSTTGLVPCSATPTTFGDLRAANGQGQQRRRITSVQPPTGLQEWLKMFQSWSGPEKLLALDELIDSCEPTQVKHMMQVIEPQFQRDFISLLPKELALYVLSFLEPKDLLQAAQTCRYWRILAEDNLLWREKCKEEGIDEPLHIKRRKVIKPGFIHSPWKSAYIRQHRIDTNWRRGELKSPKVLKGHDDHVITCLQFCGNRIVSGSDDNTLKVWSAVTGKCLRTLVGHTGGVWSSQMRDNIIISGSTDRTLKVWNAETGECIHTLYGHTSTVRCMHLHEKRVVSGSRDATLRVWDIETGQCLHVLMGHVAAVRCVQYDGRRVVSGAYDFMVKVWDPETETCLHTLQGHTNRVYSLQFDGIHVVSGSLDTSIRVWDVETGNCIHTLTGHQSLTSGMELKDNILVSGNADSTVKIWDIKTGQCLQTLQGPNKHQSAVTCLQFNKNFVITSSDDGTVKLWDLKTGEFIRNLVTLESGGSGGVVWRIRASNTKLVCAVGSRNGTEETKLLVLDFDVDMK
GPR151 ag = human GPR151 activation; 650,000 tested, 1% active; Q8TDV0; PathHunter beta-arrestin GPR151 cells, luminescence; activation, % at 11.2 µM; AID 1508602; in the data active means activation above about 4.9%;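 further: 0% = median of compound wells and 100% = cells with positive control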
MITF primary = human MITF inhibition, primary screen; O75030; AlphaScreen MITF homodimerization, bead proximity signal; inhibition, % at 2.6 µM; 650,000 tested, 0.91% active; AID 1259374; in the data active means inhibition above about 50%;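 further: 0% = vehicle wells with protein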
* = called active by the depositor. Compounds with a hit are over-represented: about 3.5% of the library has one in this group of screens.

SMILES	TEAD-YAP inh	FBW7 act	GPR151 ag	MITF primary
COc1ccccc1NC1=C/C(=N/S(=O)(=O)c2ccccc2)c2ccccc2C1=O	48*	-1	-1	71*
Cn1nc(CC(=O)Nc2ccc(F)c(Cl)c2)c2ccccc2c1=O	30	1.9*	-1	19
Oc1ccc(CCNc2nc(Nc3cnccn3)nc3c2ncn3-c2ccsc2)cc1	66*	0	-1	2
CC(=O)Nc1ccc(-c2nc3ccc(C)cc3[nH]2)cc1	10	0	-3	2
Cc1ccc(S(=O)(=O)N2CCN(S(=O)(=O)c3ccccc3)CC2)cc1	2	0	0	0
CCOC(=O)/C(C#N)=C/c1cc(C)n(-c2ccc(OCC)cc2)c1C	7	0	-1	17
CS(=O)(=O)N(Cc1ccccc1)c1ccc(C(=O)NN=C2CCCCC2)cc1	6	0	0	1
COc1nc(NCc2ccccc2)nc(Nc2ncccn2)n1	-10	0	0	27
COc1ccc2c(c1)CCC1C2=NN(/C(C)=C/C(C)=O)C1c1cccc([N+](=O)[O-])c1 (centres undefined)	8	0	0	-6
CCN(CC)S(=O)(=O)c1ccc(N/N=C/c2ccccc2[N+](=O)[O-])nc1	-2	0	1	1
O=C(NCCc1ccccc1)c1ccc2c(c1)C(=O)N(c1ccccn1)C2=O	3	0	0	2
COc1ccc(C2=CC(c3cc(OC)c(OC)c(OC)c3)n3ncnc3N2)cc1OC (centres undefined)	54*	0	-2	2
CCc1ccc(CNc2nc3nc(C)cc(=O)n3[nH]2)cc1	2	0	1	5
Cc1nc(NCc2ccccn2)c2cc(C)sc2n1	12	0	3	10
O=C1OC(Nc2nc3ccccc3s2)c2ccccc21 (centres undefined)	-4	2.0*	-1	10
Cc1ccc(NC(=O)CCOc2ccccc2)cc1Cl	-23	2.4*	0	10
Cn1nc(CC(=O)Nc2ccc3c(c2)OCO3)c2ccccc2c1=O	26	0	0	0
CC(=O)NCC1CCC2(CCN(C/C(C)=C/c3ccco3)CC2)O1 (centres undefined)	-6	0	-1	-8
O=C(CSc1nnc(-c2cccc(Br)c2)o1)c1cccc([N+](=O)[O-])c1	4	0	-1	11
Cc1noc(C)c1-c1nc(NCCO)c2ncn(-c3ccsc3)c2n1	23	0	1	4
Cc1ccc(C2c3c(-c4ccc(F)cc4)n[nH]c3C(=O)N2c2ccccc2)cc1 (centres undefined)	0	0	0	-28
C=CCOC(=O)c1[nH]c2c(c1C)C(=O)CC(c1cc(OC)ccc1OC)C2 (centres undefined)	42*	0	0	-4
CC(C)(C)c1ccc(C2CC2C(=O)N/N=C\c2ccc[nH]2)cc1 (centres undefined)	91*	0	0	5
COc1ccccc1NC(=O)c1cc(-c2ccccc2)nc2ccc(C)cc12	2	0	0	1
Cc1ccc(-c2n[nH]c3c2C(c2ccccc2F)N(c2ccccc2)C3=O)cc1 (centres undefined)	48*	0	2	4
SMILES	TEAD-YAP inh	FBW7 act	GPR151 ag	MITF primary
Cc1ccccc1N=Cc1sc2ccccc2c1O	53*	0	-1	-5
Cc1cc(C(=O)N/N=C/c2ccc(OC(F)F)cc2)c2ccccc2n1	55*	0	2	0
COC(=O)C1=C(C(=O)OC)SC(=C2C(=S)C(C)(C)N(C(=O)c3ccccc3-c3ccccc3)c3cc(C)ccc32)S1	-2	0	-1	61*
Cc1nc2nc(CC(=O)NCc3ccccc3)nn2c(C)c1Cc1cccc(Cl)c1	55*	0	0	-4
O=C1CCCN1CCCNc1nc(NCCO)c2ncn(C3CCCCC3)c2n1	0	1.9*	0	14
COc1ccccc1NS(=O)(=O)c1ccc(N/N=C/c2ccccc2O)c([N+](=O)[O-])c1	2	0	0	6
COc1cc(Nc2nccn3c(-c4ccsc4)cnc23)cc(OC)c1OC	55*	1	1	16
c1ccc(Nc2ncnc3nc(-c4ccc(N5CCOCC5)nc4)[nH]c23)cc1	54*	0	2	26
COCCN1C(=S)NC2CC1(C)Oc1ccc(Br)cc12 (centres undefined)	10	0	1	16
Cc1[nH]ncc1-c1ccc2nc(NC(=O)C3COc4ccc(F)cc4C3)sc2c1 (centres undefined)	57*	1	0	36
CC1=Nc2ccccc2/C1=C/c1sc(=N)n(-c2nccs2)c1O	32*	0	0	1
O=C(NNC(=O)c1cc2cc(Br)ccc2oc1=O)c1ccc(O)cc1O	34*	0	0	30
CC[C@H]1CN2CCc3cc(OC)c(OC)cc3C2C[C@@H]1CC1NCCc2cc(OC)c(OC)cc21 (some centres undefined)	95*	0	2	1
NC(=O)c1ccccc1Nc1cc(NC(=O)C2CCc3ccccc32)ncc1C(F)(F)F (centres undefined)	75*	0	1	16
c1cnc(Nc2nc(NC3CC3)c3ncn(-c4ccsc4)c3n2)nc1	50*	0	2	9
Cc1nc2scc(C)n2c1C(=O)NC1CCC1	7	1.9*	-1	18
COC(=O)c1[nH]c2c(c1C)C(=O)CC(c1cc(OC)ccc1OC)C2 (centres undefined)	46*	0	0	-5
CCOC(=O)CSc1nc(C2CC2)nc2sc(C)c(C)c12	-2	0	-1	20
Cc1cc(=O)oc2cc(OCC(=O)OC3CCCCC3)c([N+](=O)[O-])cc12	-1	0	1	10
CCc1ccc(C2=CC(c3ccc(OC)c(OC)c3OC)n3ncnc3N2)cc1 (centres undefined)	47*	0	0	5
Cc1n[nH]c(C)c1-c1ccc2cnc(Nc3ccc(-n4cnc(N5CCOCC5)n4)cc3)nc2c1	35*	0	0	15
CC(=O)Nc1ccc(/C=C(\C#N)c2nc3ccccc3[nH]2)cc1	-31	0	0	3
CCN(c1ccccc1)S(=O)(=O)c1cc(C(=O)Nc2ccc(Oc3ccccc3)cc2)ccc1F	49*	0	1	18
COc1ccc(Cc2cnc(NC(=O)/C=C/c3ccco3)s2)cc1	64*	0	-1	2
Cn1c(CNc2ccc(O)cc2)nc2ccccc21	-16	0	-1	12
COc1ccc(-c2[nH]nc3nc(-c4ccc(N5CCN(C)CC5)nc4)ccc23)cc1OC	-44	1	1	20
COc1ccccc1Nc1nc(-c2cc3ccccc3oc2=O)cs1	43*	1	0	13
c1ccc(-c2nc3ccc(Cc4ccc5nc(-c6ccccn6)[nH]c5c4)cc3[nH]2)nc1	34*	0	0	27
